This passage reports activity change, negative = inhibition and Potency results from PubChem BioAssay AID595 (National Center for Advancing Translational Sciences (NCATS), 2007).

Structures are written as SMILES. Out of some 71,000 compounds screened, about 310 (0.44%) were called active. Roughly 5% stayed inconclusive and do not appear here. The list comes from a sample in which actives are over-represented; it also holds similar structures and randomly drawn compounds. Where a call stands in place of a potency, no number is given. A number with no mark means an inactive call. The call rests on the fitted dose curve; in most records, active means well fitted curve in either direction with a large enough effect; inconclusive means small, poorly fitted or top-dose-only effect, or another doubt; inactive means flat fitted curve, though single readings scatter.
Potency means the concentration at half of the fitted maximal effect.

This assay has as its system Hsp90 C-terminal peptide / TPR2A (Hop) interaction, human. As to the kind of experiment: qHTS Assay for Disrupters of an Hsp90 Co-Chaperone Interaction. To be noted: AlphaScreen TPR2A-His6 binding biotin-Hsp90 C-terminal peptide; series mostly up to 57 µM. The text has this:
NIH Chemical Genomics Center [NCGC]
NIH Molecular Libraries Screening Centers Network [MLSCN]
Hsp90 (heat shock protein 90) is the essential molecular chaperone and it accounts for 1-2% of all cytosolic proteins and is critical for the activity of diverse cellular proteins that are involved in a variety of cellular processes, including development, cell cycle, and steroid hormone signaling. Its client proteins include signaling kinases such as IGF1R, Akt, v-Src, Raf-1; regulators of cell survival such as Bcr-Abl; and transcription factors such as mutated p53, estrogen and progesterone receptors. Hsp90 has emerged as an important target for cancer treatment due to its essential role in maintaining transformation and regulating the function of oncogenic signaling proteins.
The in vivo function of Hsp90 is regulated by the binding and hydrolysis of ATP at its N-terminal. Geldanamycin binds to ATP site and inhibit Hsp90 function. Geldanamycin and its analogues are under clinical trials in cancer patients.
This domain contains the binding site for tetratricopeptide repeat (TPR) domains on HOP (Hsp Organizing Protein). TPR is a structural motif used by a significant number of cochaperones by which the in vivo function of Hsp90 is regulated. TPR2A on HOP binds specifically to MEEVD motif of the C-terminal of Hsp90.
A homogeneous AlphaScreen is developed to assess the interaction between TPR2A and MEEVD motif of the C-terminal of Hsp90 by using the isolated TPR2A domain and a synthesized 20mer Hsp90 C terminal peptide. AlphaScreen is two bead-based proximity-dependent chemical energy transfer luminescent assay platform. TPR2A-His-6 and biotinylated Hsp90 C terminal peptide will bring streptavidin donor beads and nickel chelate acceptor beads to a proximity range (less than 200 nm), and subsequently lead a chemical luminescent reaction upon exciting donor beads with 680 nm laser. Inhibition of TPR2A and MEEVD motif interaction by small molecules could attenuate or abolish this chemical luminescent reaction.
Counter screening: Biotinylated-His-6 (PerkinElmer) can be utilized as a counter screen, as it serves as a linker to bring streptavidin beads and nickel chelate beads together. The counter screen can exclude alpha screen platform false positives due to small molecules being metal chelators, biotin analogues and imidazole analogues, or due to interfering with oxygen release from donor beads. Such an assay should be utilized to qualify any activity observed in this screen.
NCGC Assay Protocol Summary:
The assay was performed on 1536-well white plate (untreated solid bottom). Liquids were dispensed by 1536-well plate washer (Kalypsys, San Diego, CA). Plates were read on EnVision (PerkinElmer, Boston, MA).TPR2A-His6 was produced using a bacteria expression system and purified using a well developed method (Ghosh et al., 2000). Hsp90 C terminal 20-mer peptide with or without an N-terminal biotin group are synthesized using automated solid phase synthesis by the Yale Keck facility. The composition of assay buffer was (in mM) 25 HEPES, 100 KCl, 2 MgCl2 and 2 DTT; 0.1% BSA and 0.01% Tween-20. TPR2A-His6 binding to biotin-Hsp90 will bring streptavidin donor beads and nickel chelate acceptor beads (PerkinElmer) together and can be measured by Alpha reading by EnVision (PerkinElmer). Free Hsp90 blocks biotin-Hsp90 binding to TPR2 and serves as a positive control in the current asssay.
The assay was performed at room temperature. All compounds were screened as titrations from […] to 46 uM final concentration. The assay was performed in 1536-well format plates (untreated white solid bottom, Corning Inc.) as follows:
Sequence,Parameter,Value,Description
1,Reagent,3 uL TPR2A-His6,Final concentration was 5nM
2,Compound,23 nL,Final titration was from 0.7 nM to 46 uM
3,Time,15 minutes,Room temperature
4,Reagent,1 uL biotin-Hsp90,With and without free Hsp90. Final concentration was 10 nM for biotin-Hsp90 and 10uM for free Hsp90.
5,Time,1 hour,Room temperature
[…]
As for `CCOC(=O)N1CCN(Cc2nc3c(c(=O)n(C)c(=O)n3C)n2Cc2ccccc2)CC1`, the activity change, negative = inhibition result was “inactive”.
Same read-out and setting: in the case of `COC(=O)N1CCC[C@@]2(CCN(C(=O)NC(C)C)C2)C1` it was “inactive”; in that of `COc1cccc(N(CC(=O)Nc2cccc(F)c2)S(C)(=O)=O)c1`, “inactive”.
As for `COc1ccc(OC)c(CN2C(=O)CCC2(C)C(=O)NC2CCCCCC2)c1` (centres undefined), the activity change, negative = inhibition entry is “inactive”.
On the same count and under the same terms, in the case of `CCOc1ccc(C(=O)N(Cc2ccc(N(C)C)cc2)C2CCS(=O)(=O)C2)cc1` (centres undefined) it was “inactive”; in that of `COc1ccc(-c2[nH]nc3c2C(c2ccncc2)C(C#N)=C(N)O3)cc1` (centres undefined), “inactive”.
Take `COc1ccccc1CCn1c(=O)c(-c2cn(C)c3ccccc23)nc2cncnc21`: the Potency is 631 nM [activator] (active).
With `COc1ccc(C[C@H](N)C(=O)N[C@@H]2[C@H](O)[C@H](n3cnc4c(N(C)C)ncnc43)O[C@@H]2CO)cc1`, the activity change, negative = inhibition result was “inactive”.
With `Cc1ccc(/C(=C/CN2CCCC2)c2ccccn2)cc1`, the activity change, negative = inhibition result was “inactive”.
As for `CC(C)CC1(C(=O)NCc2ccccn2)C=CCN1C(=O)c1ccccc1` (centres undefined), the activity change, negative = inhibition entry was “inactive”.
Take `COc1ccccc1CNc1ccnc(-c2c(C)noc2C)n1`: the activity change, negative = inhibition result was “inactive”.
The same measure, in the same setting: in the case of `CC(=O)CCS(=O)(=O)c1ccc(C)c(C)c1` it was “inactive”.
Still for that read-out and setting: in the case of `CCn1ccnc1C[C@@H]1COc2ccccc2O1` it was “inactive”.
On to `C(=C\c1ccccc1)/CSc1nnc(-c2cccnc2)n1Cc1ccco1`, for which the activity change, negative = inhibition result was “inactive”.
Still for that read-out and setting: under `CSc1ccc(S(=O)(=O)Nc2cccc(F)c2)cc1` stands “inactive”; under `O=c1c(-c2ccc(F)cc2)nc2cncnc2n1-c1ccccc1`, “inactive”.
Same read-out and setting: in the case of `O=C(O)[C@@H](O)Cc1ccccn1` it was -2.31% [at 11 µM]; in that of `COc1ccc(Cl)cc1NC(=O)C1CC(=O)N(c2ccc(F)cc2)C1` (centres undefined), “inactive”.
Same read-out and setting: in the case of `CC(=O)Nc1ccc(S(=O)(=O)N2CCC(N(C)CCC(C)C)CC2)cc1` it was “inactive”; in that of `CC[C@]1(C)CC(=O)NC1=O`, “inactive”; in that of `CC(=O)/C(C)=N\O`, “inactive”.
Take `C[C@H](CCC(=O)O)[C@H]1CC[C@@H]2[C@H]3CC[C@H]4C[C@H](O)CC[C@@]4(C)[C@@H]3CC[C@@]21C`: the activity change, negative = inhibition was -0.844% [at 11 µM].
`Cc1ccc(Br)cc1`: the activity change, negative = inhibition result was “inactive”.
Same read-out and setting: in the case of `COC(=O)[C@H]1[C@H]2C[C@H]3c4[nH]c5ccccc5c4CCN3C[C@@H]2CC[C@@H]1O` it was “inactive”.
Same read-out and setting: under `CC(C)[C@@H](CC(=O)N[C@@H]1CCNC[C@H]1C(=O)N[C@H](CC(=O)N[C@@H](CCC(=O)O)CC(=O)O)Cc1ccccc1)NC(=O)C[C@H](CO)NC(=O)[C@@H]1CNCC[C@H]1N` stands “inactive”; under `S=c1[nH]nc(SCc2ccccc2Cl)c2[nH]cnc12`, -1.97% [at 11 µM].
On to `CCC(C)(NC(=O)c1ccccn1)C(=O)NC1CCCCC1` (centres undefined), for which the activity change, negative = inhibition result is “inactive”.
In the case of `Cc1noc(C)c1-c1cc(NCc2cccnc2)ncn1`, the activity change, negative = inhibition result was “inactive”.
With `S=c1c2[nH]cnc2ncn1CCSc1ncnc2nc[nH]c12`, the activity change, negative = inhibition is -3.58% [at 11 µM].
Take `Oc1cc2c(cc1O)CN(C(=S)NCCc1ccc(Cl)cc1)CCC2`: the activity change, negative = inhibition result was “inactive”.
Take `CC1=C(C(=O)Nc2ccc(Cl)cc2)C(c2ccco2)NC(=O)N1` (centres undefined): the activity change, negative = inhibition entry is “inactive”.
The same measure, in the same setting: in the case of `COc1ccc2oc(=O)c(C(=O)N3CCN(c4ccccc4F)CC3)cc2c1` it was “inactive”; in that of `CCCOC(=O)Nc1ccccc1C(N)=O`, “inactive”.
As to `O=c1[nH]c(=O)n([C@H]2C[C@H](O)[C@H](CO)O2)cc1Br`, the activity change, negative = inhibition entry is “inactive”.
Regarding `OCCCNCc1ccccn1`, the activity change, negative = inhibition is -9.89% [at 11 µM].
Turning to `CC1=C(C(=O)Nc2ccccc2)C(c2cccs2)C(C#N)=C(SCC#N)N1` (centres undefined), the activity change, negative = inhibition result was “inactive”.
The same measure, in the same setting: under `NC1(C(=O)OCc2ccccc2)CCCC1` stands -2.78% [at 11 µM]; under `COCCn1c(=O)c(CCc2ccccc2)nc2cnc(N3CCNCC3)nc21`, “inactive”.
On the same count and under the same terms, in the case of `COc1ccc(-n2c(=O)c(-c3cn(C)c4ccccc34)nc3cnc(OC)nc32)cc1` it was “inactive”.
As to `COc1ccc(-c2nc3cnc(OC)nc3n(Cc3ccc(F)cc3)c2=O)cc1`, the activity change, negative = inhibition entry was “inactive”.
Take `CCn1c(=N)c(C(=O)NCCCOC)cc2c(=O)n3cccc(C)c3nc21`: the activity change, negative = inhibition result is “inactive”.
Still for that read-out and setting: under `C#CCN1CC(C)/C(=N/O)CC1C` (centres undefined) stands “inactive”; under `CCCS(=O)(=O)N1CCC(C(=O)NCCCN(C)Cc2ccccc2)CC1`, “inactive”; under `Cn1cccc1C(=O)N1CCC[C@@]2(CCN(Cc3nccs3)C2)C1`, “inactive”.
The same measure, in the same setting: under `O=C1c2ccccc2C(=O)C1c1ccccc1` stands “inactive”; under `CC1=C(C(=O)OCc2ccccc2)C(c2ccc(C(F)(F)F)cc2)NC(=O)N1CCCCCC(=O)O` (centres undefined), “inactive”.
Same read-out and setting: under `O=C(c1ccco1)N1CCC2(CC1)CN(c1ncccn1)C2` stands “inactive”.
With `O=C(O)CCCCC(=O)O`, the activity change, negative = inhibition result was “inactive”.
Consider `CN1CCc2[nH]nc(-c3n[nH]c4c3CN(C)CC4)c2C1`, for which the activity change, negative = inhibition was -1.93% [at 11 µM].
